Data from PubChem BioAssay (NCATS).
Inconclusive results are not listed. The source made the active and inactive calls. Calls come from the whole dose curve; as a rule, active = well fitted cell-killing curve with a large enough effect; inconclusive = small, poorly fitted or top-dose-only effect; inactive = flat fitted curve, though single readings scatter.

Key:
[1] = Cell Viability - LYMP2-025 (AID 976); note: series mostly up to about 92 µM
Method in brief: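 Human lymphoblastoid LYMP2-025 cells, 2500/well, exposed 24 h at 37 C in complete medium in 1536-well qHTS. Viability as cellular ATP by CellTiter-Glo luminescence; AC50 from Hill fits of concentration-response data.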

[2] = Cell Viability - LYMP2-002 (AID 977);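 note: series mostly up to about 92 µM; compound exposure lasted 24 h at 37 °C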
Method in brief: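 Cytotoxicity is scored as concentration-dependent loss of cellular ATP in a human lymphoblastoid line after 24 hr compound treatment at 37 C. AC50 is obtained by modelling concentration-response data with the Hill equation.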

[3] = Cell Viability - LYMP2-006 (AID 978); note: series mostly up to about 92 µM; nearly all actives have a fitted effect of over 60% in size
Method in brief: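 Cells are seeded at 2500 per well and rested 5 hr at 37 C. Compounds are added across a concentration series for 24 hr at 37 C, after which ATP is quantified by luciferase luminescence.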

[4] = Cell Viability - LYMP2-007 (AID 979);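 note: cells exposed to compound for 24 h before reading; nearly all actives have a fitted effect of over 60% in size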
Method in brief: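 Human lymphoblastoid LYMP2-007 cells (2500/well) preincubated 5 h at 37 C, then treated 24 h at 37 C in complete medium. Viability by CellTiter-Glo ATP luminescence after 30 min at room temperature; AC50 from Hill fits.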

[5] = Cell Viability - LYMP2-008 (AID 980); note: nearly all actives have a fitted effect of over 60% in size
Method in brief: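 LYMP2-008 lymphoblastoid cells (2500/well) plated 5 h, then treated 24 h at 37 C in complete medium. Viability read as intracellular ATP by CellTiter-Glo luminescence after 30 min at room temperature; AC50 from Hill fits.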

[6] = Cell Viability - LYMP2-010 (AID 981); note: nearly all actives have a fitted effect of over 55% in size
Method in brief: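 Human lymphoblastoid LYMP2-010 cells (2500/well) treated 24 h at 37 C in complete medium; viability read as intracellular ATP by CellTiter-Glo luminescence. AC50 from Hill fits of concentration-response data; tetraoctylammonium bromide positive control.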

[7] = Cell Viability - LYMP2-012 (AID 982);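 note: cellular ATP by luciferase luminescence where a drop means cytotoxicity; cells exposed to compound for one day before reading; nearly all actives have a fitted effect of over 55% in size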
[8] = Cell Viability - LYMP2-014 (AID 983); note: series mostly up to about 92 µM; nearly all actives have a fitted effect of over 50% in size
Method in brief: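 LYMP2-014 human lymphoblastoid cells, 2500/well, treated 24 h at 37 C in complete medium; viability by CellTiter-Glo ATP luminescence after 30 min at room temperature. AC50 from Hill fits of qHTS concentration-response; tetraoctylammonium bromide positive control.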

[9] = Cell Viability - LYMP2-016 (AID 984); note: nearly all actives have a fitted effect of over 55% in size
Method in brief: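 Cells were seeded at 2500 per well and rested 5 hr before a 24 hr compound exposure at 37 C. Viability was then gauged as cellular ATP by luciferase luminescence, with AC50 values fitted to the Hill equation.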

[10] = Cell Viability - LYMP2-018 (AID 985); note: nearly all actives have a fitted effect of over 50% in size
Method in brief: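 Human lymphoblastoid LYMP2-018 cells, 2500/well, settled 5 hr at 37 C then exposed to compound 24 hr at 37 C; intracellular ATP measured by CellTiter-Glo luminescence. AC50 from Hill-equation concentration-response fits.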

Measured: Potency

O=C(O)c1ccc(C(=O)O)cc1
inactive: all assays above

Nc1nc2ccccc2[nH]1
inactive: all assays above

Nc1ccc(F)cc1F
inactive: all assays above

CCOc1cc(OCC)c(C(C)=O)cc1OCC
inactive: all assays above

CCCCCCCCCCCCOCC1CO1 (stereo not given)
inactive: all assays above

CCCC(Cl)CCCC(Cl)CCC(Cl)CCC(Cl)CCC(Cl)CCCC(Cl)CCC (stereo not given)
inactive: all assays above

Cc1ccc2ccccc2c1[N+](=O)[O-]
inactive: all assays above

Cc1ccco1
inactive: all assays above

CC(C)N(C)C
inactive: all assays above

Clc1ccccn1
inactive: all assays above

Cc1nc2ccc(Cl)cc2[nH]1
inactive: all assays above

CC(=O)Nc1ccc(C)cc1
inactive: all assays above

CC1CCCO1 (stereo not given)
inactive: all assays above

CC(C)=C1CCC(C)CC1=O (stereo not given)
inactive: all assays above

N#CC1(O)CCCCC1
inactive: all assays above

Cc1ccc(Cl)cc1
inactive: all assays above

C=CCOC(=O)CCCCCCCC
inactive: all assays above

CC(C)(O)C(=O)O
inactive: all assays above

O=C(O)CNC(=O)c1ccc([N+](=O)[O-])cc1
inactive: all assays above

C=CCCC
inactive: all assays above

CCNc1ccccc1
inactive: all assays above

CSc1ccc(C=O)cc1
inactive: all assays above

CCOCCO
inactive: all assays above

O=Cc1ccc(Cl)cc1
inactive: all assays above

C(=C/c1ccccc1)/c1ccccc1
inactive: all assays above

Cc1ccc2cccnc2c1
inactive: all assays above

CCC(C)(C)C
inactive: all assays above

O=C(Cl)c1ccccc1[N+](=O)[O-]
inactive: all assays above

NC(=O)NC(N)=O
inactive: all assays above

C=C(C)C1CC=C(C)C(OC(C)=O)C1 (stereo not given)
inactive: all assays above

BrC/C=C/CBr
inactive: all assays above

S=C([S-])NCCNC(=S)[S-].[Zn+2]
inactive: all assays above

CCCC=O
inactive: all assays above

Nc1cccc([N+](=O)[O-])c1
inactive: all assays above

O=C1CCCCC1
inactive: all assays above

C=C(C)C(=O)OCC(C)C
inactive: all assays above

c1ccc2[nH]cnc2c1
inactive: all assays above

CC(CCl)OC(C)CCl (stereo not given)
inactive: all assays above

COc1ccccc1[N+](=O)[O-]
inactive: all assays above

O=C(O)c1ccccc1[N+](=O)[O-]
inactive: all assays above

Cc1cc([N+](=O)[O-])ccc1N
inactive: all assays above

CC(C)C=O
inactive: all assays above

Cc1ccc([N+](=O)[O-])c(N)c1
inactive: all assays above

CC/C=C/C#N
inactive: all assays above

Cc1ccc(C)cc1
inactive: all assays above

CCN(Cc1ccccc1)c1ccccc1
inactive: all assays above

CC(=O)OC(C)C
inactive: all assays above

CC(=O)c1nccs1
inactive: all assays above

CC(C=O)Cc1ccc(C(C)(C)C)cc1 (stereo not given)
inactive: all assays above

O=Cc1ccc(CO)o1
inactive: all assays above

O=Cc1ccccc1Cl
inactive: all assays above

CN(C)CCCCl
inactive: all assays above

O=Cc1ccc(C(=O)O)cc1
inactive: all assays above

CCc1ccccc1O
inactive: all assays above

Nc1c(Cl)cc(Cl)cc1Cl
inactive: all assays above

NC(N)=S
inactive: all assays above
